aSyn 5UTR act – Activators via SNCA 5'UTR binding, MLPCN; alpha-synuclein 5'UTR reporter, activators screen; activity score, % (tested at 7.5 µM), hits read low; 300,000 compounds, 7.1% hits; in the data active = activity score below about -60%
Numbers stand for hits; . = inactive. These entries were drawn from the full list.

SMILES | aSyn 5UTR act
Cc1ccc(NC2CC(=O)N(Cc3ccccc3)C2=O)cc1 (stereo not drawn) | -65.7
COc1ccc(/C=C2/SC(=S)N(CCC(=O)O)C2=O)cc1 | .
CCSc1nnc(NC(=O)NC2CCCCC2)s1 | -64
COc1ccc(NS(=O)(=O)c2cc(NC(=O)c3ccc(C)o3)ccc2N2CCCCC2)cc1 | -62.1
Cc1ccc(C(=O)NCCCc2ccccc2)c(C)c1 | -129
O=C(Nc1ccc2nc(-c3ccccc3)[nH]c2c1)c1ccco1 | -205
Cc1ccccc1OCCNC(=O)c1ccc2ccccc2n1 | -149
COc1ccccc1NC(=O)c1ccc(-c2ccccc2F)o1 | -145
COc1ccc(/C(C#N)=C/c2cccnc2)cc1 | -70.6
Cc1ccc2[nH]c(-c3cccc(N)c3)cc2c1 | -209.2
O=C(Nc1ccccc1F)Oc1cccc(OC(=O)Nc2ccccc2F)c1 | -108.4
Cc1cccc(Nc2ncc3c(n2)CC(C)CC3=O)c1 (stereo not drawn) | -127
Cn1c2ccccc2c(=O)c2ccc(-c3ccc4c(c3)OCO4)cc21 | -144.6
Cc1nc2cc(NC(=O)c3ccc(S(=O)(=O)N(C)c4ccccc4)cc3)ccc2o1 | -132
CC1CCC/C(=C\Nc2ccc3c(c2)OCO3)C1=O (stereo not drawn) | -119
Cc1ccc(-n2c(C)nc3c(cnn3-c3ccc(C)c(C)c3)c2=O)cc1C | -100.7
O=C(c1ccco1)N1CCN(c2nc3ccsc3c(=O)s2)CC1 | -97.7
O=C(CCc1nnc(Cc2cccc(C(F)(F)F)c2)o1)NCCc1ccccc1F | -70.9
Nc1nnc(-c2cc3ccccc3oc2=O)s1 | -116
COc1ccc(NC(=O)Nc2ccc(Br)cn2)cc1OC | -68.8
Cc1cc2cc(NC(=O)c3ccco3)ccc2[nH]1 | -141.2
O=C(NCCC1=CCCCC1)c1ccc([N+](=O)[O-])cc1 | -147
O=C(Nc1ccc(-c2noc(CCc3ccccc3)n2)cc1)c1cccnc1 | -67
CC1=NN(c2ccccc2)C(=O)/C1=C/c1c(O)n(-c2ccc(F)c(Cl)c2)[nH]c1=O | -105
O=C1c2ccccc2NC(c2cccc([N+](=O)[O-])c2)N1CCc1ccccc1 (stereo not drawn) | -136
SMILES | aSyn 5UTR act
COC(=O)Cn1ncc2c(C)n(Cc3ccccc3)c(C)c2c1=O | -122.7
CCOC(=O)Cc1csc(NC(=O)/C=C\c2ccccc2)n1 | -74
Cc1cnc(C(=O)Nc2ccc(N3CCOCC3)cc2)cn1 | -73
Cc1cccc2cc(C#N)c(SCc3nnc(-c4ccccc4[N+](=O)[O-])o3)nc12 | -87.2
O=C(CSc1nnnn1C1CCCC1)c1ccc2c(c1)OCCO2 | -102.2
Cc1cc(C(c2nnnn2Cc2ccccc2)N2CCOCC2)c(C)n1-c1ccc2c(c1)OCO2 (stereo not drawn) | -314.9
Cc1ccc(CSC2=Nc3ccccc3C3=NC(CC(=O)NCc4ccco4)C(=O)N23)cc1 (stereo not drawn) | -73.4
CCC(=O)Nc1c(C(=O)Nc2cccc(OC)c2)oc2ccccc12 | -123.4
O=C(Nc1ccc(Br)cc1)c1cc2ccccn2n1 | -116.8
CC(=O)Nc1nc2ccc(NC(=O)c3ccco3)cc2s1 | -77.1
O=C(COC(=O)c1ccccc1Cl)Nc1nccs1 | -91.5
Cc1nn(C)c(=O)n1-c1ccc(OCc2ccccc2)cc1 | -104
CC(C)NC(=O)c1ccccc1NC(=O)/C=C/c1cccc([N+](=O)[O-])c1 | .
C=C(C(=O)c1ccccc1)C(C)C(=C)C(=O)c1ccccc1 | -149
COc1cc(/C=N/NC(=O)CC2(C)OCCCO2)ccc1OCc1ccccc1 | -65
COc1ccc(Br)cc1/C=N/Nc1cccc(C(=O)O)c1 | -76
CCCCCOc1ccc(C(=O)CCN2CCOCC2)cc1 | -72.3
Clc1ccc(/C=N/Nc2ncnc3ccccc23)cc1Cl | -317.7
CCS(=O)(=O)Nc1cccc(C2=NN(C(=O)c3ccco3)C(c3ccco3)C2)c1 (stereo not drawn) | -73
O=C(NCc1ccco1)c1ccc(Oc2ccccc2)cc1 | -87
COc1ccc(N=Cc2nc(-c3ccco3)oc2O)cc1 | -111.2
CCn1nnnc1SCC(=O)c1ccc2c(c1)OCCO2 | -137.2
Cn1nccc1C(=O)Nc1ccc2c(c1)OCO2 | -114.5
Cc1ccc(NC(=S)NC(=O)C2CCCC2)cc1C | -130.6
CC(C)(C)C(=O)N1CCN(c2nc3ccccc3s2)CC1 | -119
SMILES | aSyn 5UTR act
COc1ccc(C(=O)NCCc2ccccc2)cc1OC | -97
CCc1ccc(S(=O)(=O)Nc2cc3c(cc2C)n(C)c(=O)n3C)cc1 | -91.8
CCOc1cc(/C=C\c2[nH]c(=O)[nH]c(=O)c2[N+](=O)[O-])ccc1OC(C)CC (stereo not drawn) | -67
Cc1cc(=O)oc2cc(NC(=O)c3ccccc3OC(F)F)ccc12 | -114
CCCC(=O)N1c2ccccc2C(=C2SC(C(=O)OC)=C(C(=O)OC)S2)C(=S)C1(C)C | -88.3
CN(c1ccccc1)c1nc2ccsc2c(=O)s1 | -124
Cc1cccc2sc(N(CCN(C)C)C(=O)c3cc(Cl)sc3Cl)nc12 | -85.3
O=C(CCc1nnc(-c2ccc3c(c2)OCO3)o1)N1CCC(c2ccc(F)cc2)C1 (stereo not drawn) | -104
COc1ccc(COc2ccsc2C(=O)Nc2ccc(Cl)c(Cl)c2)cc1 | -67.7
O=C(NNc1nc2ccccc2s1)Nc1ccc(F)cc1 | -157.4
CC1CCc2onc(C(=O)NCc3ccco3)c2C1 (stereo not drawn) | -64
CC1=CN2C(=N)/C(=C/c3ccc(C)o3)C(=O)N=C2S1 | -80.4
CS(=O)(=O)N1CCN(c2ccc(NC(=O)c3cc4ccccc4o3)cc2)CC1 | -116
CN1CCc2c(sc3c2C(=O)NC(c2cccc(OC(=O)c4cccs4)c2)N3)C1 (stereo not drawn) | -108.0
Cc1ccc(Oc2ncc(CN3CCOCC3)s2)cc1 | -78
CCOC(=O)c1c2c(n(C)c1COC)C(=O)C(=O)c1ccc(Br)cc1-2 | .
O=C(O)c1ccccc1C(=O)Nc1ccc(Oc2cccc3ccccc23)cc1 | .
COc1ccc2oc(=O)c(-c3nnc(N)s3)cc2c1 | -97
CCN(CC)S(=O)(=O)c1ccc(C)c(C(=O)Oc2cccc(-c3cnc4ccccc4n3)c2)c1 | -178.0
O=C(Nc1cccc(F)c1)c1ccc2ncsc2c1 | -204
CCn1c(SC(C)C)nnc1-c1cc(-c2ccccc2)sc1N | -171
CCN(C(=O)c1cc2c(=O)n3ccccc3nc2s1)C1CCCCC1 | -71
Cc1ccc(NC(=O)CNC(C)c2ccccc2)cc1 (stereo not drawn) | -73.5
CCn1cc(/C=C/C(=O)c2ccc(O)cc2)c(C)n1 | -105
Cc1ccc(-c2nc(NCc3ccco3)n(C(=O)c3ccco3)n2)cc1 | -143
SMILES | aSyn 5UTR act
C(=N/Nc1nc(-c2ccccc2)cc(-c2ccccc2)n1)/c1cccnc1 | -121.0
Cc1cccc(-c2nc(C#N)c(N3CCCCC3)o2)c1 | -187
Brc1ccc(CNc2ccc3ncccc3c2)cc1 | -194
COc1ccccc1-c1noc(-c2cccnc2)n1 | -112.3
Cc1cc(C)c(S(=O)(=O)Nc2cc(SCC(=O)O)c(O)c3ccccc23)cc1C | .
O=C(CSc1nnc(-c2ccccc2)o1)N1CCCCC1 | -74
CCCN1CCC(=O)N([C@H](CSc2ccccc2)CC(C)C)CC1 | -100
CCOc1ccc(N=C(/C(C(=O)C(=O)N2CCOCC2)=C(/O)c2ccccc2)c2ccccc2)cc1 | -202.9
Cc1cccc(NC(=O)CCNC(=O)c2ccc(Br)cc2)c1 | -92.6
c1ccc2c(c1)oc1c(Nc3ccc(CN4CCOCC4)cc3)ncnc12 | -101.7
COC(=O)c1cccc(C(=O)Nc2ccc(C)cc2Br)n1 | -155.2
CCC(=O)C1CCCN(C(=O)CCc2nnc(C3(c4ccc(Cl)cc4)CCC3)o2)C1 (stereo not drawn) | -62
C/C(=N/NC(=O)c1cccs1)c1cccs1 | -82
CC1CCc2c(sc3ncnc(NS(=O)(=O)c4cccs4)c23)C1 (stereo not drawn) | -100.8
NC(=O)c1cccnc1Nc1cccc([N+](=O)[O-])c1 | -109
